Shiga toxin inh: A qHTS for Small Molecule Inhibitors of Shiga Toxin; Vero cells, Shiga toxin protein synthesis inhibition reporter; inhibition, % at 38.7 µM; actives 9.2% (n = 290,000); AID 2315, 2010; in the data active = inhibition mostly above about 28%, no sharp cut-off; inactive = mostly below about 43%; also: 0% is about no effect
Cycloheximide cs: Cycloheximide Counterscreen for Small Molecule Inhibitors of Shiga Toxin; cell reporter, cycloheximide protein synthesis inhibition counterscreen; max response, %; actives 12% (n = 300,000); AID 2314, 2010; in the data active = max response mostly above about 13%, no sharp cut-off; inactive = mostly below about 14%; also: read at 38.3 µM for the half of the compounds with a filed dose; 0% is about no effect
Pf growth 96h: Primary qHTS for delayed death inhibitors of the malarial parasite plastid, 96 hour incubation; Potency, µM (titrated, usually from 28.7 µM), for inactives: at the top dose activity change, negative = inhibition, usual class: inhibitors; P. falciparum luciferase reporter growth, 96 h; AID 504834, 2011; actives 6.9% (n = 320,000); also: potency is read from the fitted curve at half-maximal effect; % is scaled to controls: 0 for no effect and ±100 for the full control effect
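Two-generation exposure (96 h) targets delayed-death phenotype. Reporter parasites carrying integrated firefly luciferase, in red cells at 2% hematocrit and 0.05% parasitemia final, kept at 37 C, 5% CO2; luminescence loss indicates inhibition.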
NS1 function inh: qHTS Assay for Inhibitors of Influenza NS1 Protein Function; AID 2326, 2010; actives 0.4% (n = 270,000); Potency, µM (titrated, usually from 46.1 µM), for inactives: at the highest dose activity, positive = more growth; calls by dose curve; also: potency is read from the fitted curve at half-maximal effect; actives are rising curves; nearly all actives have a fitted effect of over 50% in size
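A cell-based growth assay was used: compounds that relieve NS1-induced slow growth of budding yeast raise OD600. Assay medium was yeast nitrogen base with ammonium sulphate and -URA supplement, pH 6.0, with 2% galactose.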
Pf growth 48h: Primary qHTS for delayed death inhibitors of the malarial parasite plastid, 48 hour incubation; P. falciparum luciferase growth in erythrocytes, 48 h; Potency, µM (highest dose often 28.7 µM), without a hit: top-dose activity change, negative = inhibition, hits mostly inhibitors; actives 5.9% (n = 310,000); also: potency is read from the fitted curve at half-maximal effect; % is scaled to controls: 0 for no effect and ±100 for the full control effect
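Growth was read as firefly luciferase luminescence after a 48 h, 37 C, 5% CO2 exposure of compounds to reporter-bearing P. falciparum cultures (0.1% parasitemia, 2% hematocrit final) in Albumax-supplemented RPMI 1640.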
* = called active by the depositor; i = inactive; ? = inconclusive; nt = no result shown; [ ] = remark or other dose. An excerpt weighted towards active compounds, which were near 21% of everything screened. Unless noted, calls follow the shape of the dose curve; as a rule, active = well fitted inhibition curve with a large enough effect; inconclusive = small, poorly fitted or top-dose-only effect, or another doubt; inactive = no such curve, though single readings can be large or run the other way.

SMILES	Shiga toxin inh	Cycloheximide cs	Pf growth 96h	NS1 function inh	Pf growth 48h
Cc1cc(C)cc(C(=O)N2CC(C)SC2=Nc2cccc(S(=O)(=O)N(C)C)c2)c1 (stereo unspecified)	-12	-2	?	6%	13µM*
CCCCn1c(N)c(N(CCC(C)C)C(=O)C2CCCC2)c(=O)[nH]c1=O	nt	nt	?	nt	4%
COc1cccc(CNC(=O)CCCSc2ccccc2)c1	35	16	0%	-5%	0%
Cc1cc(C)c2nc(N(CCCN(C)C)C(=O)c3ccc4c(c3)OCCO4)sc2c1	nt	nt	7.4µM*	nt	10µM*
CC(=O)c1c(C)nn(CC(O)COc2ccc3ccccc3c2)c1C (stereo unspecified)	-10	0	2%	-1%	15%
CCOC(=O)Cc1cnc(NC(=O)NC(C(=O)OCC)(c2ccccc2)C(F)(F)F)s1 (stereo unspecified)	-6	-3	nt	10%	5%
CCOC(=O)c1ccccc1N/C=C/C(=O)c1cccs1	156*	74*	-10%	-21%	31%
C/C(=N\NC(=O)c1ccccc1)c1ccc(N2CCCCC2)cc1	77*	48*	44%	5%	40%
COc1ccc(CNC(=S)Nc2ccccc2Cl)cc1	7	10	-9%	9%	19%
CCCOc1cccc(C(=O)Nc2ccc3c(c2)OCCO3)c1	71*	24*	?	-13%	125%
CCc1ccc(NC(=O)Nc2cccs2)cc1	56*	20*	67%	-68%	24%
COc1ccc2[nH]c(=O)cc(C(=O)O)c2c1	-8	-3	?	4%	12%
Cc1cc(C)c(S(=O)(=O)/N=C2/C=C(SCC(=O)O)C(=O)c3ccccc32)cc1C	8	4	10%	nt	12µM*
Cc1cc(NC(=O)c2cccs2)ncc1NC(=O)C(C)C	39*	38*	2.3µM*	-3%	232%
CCC(=O)Nc1nc(C)c(-c2csc(Nc3cccc(O)c3)n2)s1	50*	36*	-19%	11%	nt
CCOC(=O)c1ccc(N2C(=O)CC(N(Cc3ccc4c(c3)OCO4)C(=O)Nc3ccccc3)C2=O)cc1 (stereo unspecified)	20	13	9.3µM*	-3%	nt
COC(=O)C(CC(C)C)N1CCC(=O)c2ccccc2S1(=O)=O (stereo unspecified)	-7	1	?	6%	-21%
COc1cc(C2NC(=S)NC(O)(C(F)(F)F)C2C(=O)c2cccs2)cc(OC)c1O (stereo unspecified)	11*	40*	48%	1%	58%
c1ccc(CCNc2c3c(nc4ncnn24)CCC3)cc1	8	5	-30%	1%	1.5µM*
C[N+]1(C)CCc2cc(O)c(O)cc2[C@H]1Cc1ccc(O)c(O)c1	nt	nt	nt	-1%	nt
CCCCC(=O)N(c1ccc(C(=O)O)cc1)c1nc(-c2ccc(Cl)cc2)c(CC)s1	9	-5	?	0%	2.3µM*
Cc1cccc(C)c1NC(=S)N=Nc1c(O)n(C)c2ccc(S(=O)(=O)N3CCOCC3)cc12	-12	-5	?	5%	?
COc1cc(Br)cc(Br)c1OCC(=O)N/N=C/c1c(C)n(C)n(-c2ccccc2)c1=O	2	-2	-17%	12%	5%
COc1ccc(C(=O)Cc2cc(OC)c(OC)cc2[N+](=O)[O-])cc1	-8	-3	2%	11%	49%
O=C(Nc1ccc(N2CCN(C(=O)c3ccco3)CC2)cc1)c1ccco1	43	12*	?	-2%	-9%
SMILES	Shiga toxin inh	Cycloheximide cs	Pf growth 96h	NS1 function inh	Pf growth 48h
CC(C)Sc1nc(N)nc(-c2cccs2)c1C#N	105*	33*	52%	-28%	71%
CCn1c2ccccc2c2cc(NC(=O)c3ccc([N+](=O)[O-])cc3)ccc21	-19	5	?	16%	?
Cc1ccc(OCCN2C(=O)C(=O)c3cc(C)ccc32)cc1	-9	-2	8%	-2%	-44%
Cc1nn(C)c(Sc2ccccc2N)c1[N+](=O)[O-]	90	29*	5%	1%	9%
CC(NC(=O)CCC1COc2ccccc2O1)c1ccccc1 (stereo unspecified)	2	15	41%	-62%	nt
O=C(c1ccco1)n1nc(-c2ccccc2)nc1SCc1ccccc1	31	32	nt	-4%	42%
Cc1cccc(C)c1NC(=O)CNc1ncnc2sc(C)c(C)c12	-9	-1	31%	-7%	-3%
C=CCn1c(O)c(N=NC(=S)Nc2ccccc2F)c2cc(S(=O)(=O)N3CCOCC3)ccc21	-8	1	35%	nt	6.6µM*
Cc1ccc(S(=O)(=O)N/N=C/c2cccc3c2OCCO3)cc1	-7	6	2.1µM*	-10%	1%
Cc1ccc(NC(=O)CSc2nnc([C@@H](N)Cc3c[nH]c4ccccc34)o2)c(C)c1	56	-7	9.3µM*	29%	?
O=C(OCCCN1CCCCC1)c1ccc(O)cc1	-12	1	2.6µM*	0%	25%
COc1ccc(N2CCOCC2)c(NC(=O)c2ccc(Br)o2)c1	-4	-2	10%	-35%	?
CCOc1ccccc1NC(=O)Nn1cnnc1	-6	-1	7%	4%	12%
Cc1ccc(CNc2ccc(N3CCOCC3)c(Cl)c2)cc1	30*	22*	10µM*	-7%	27%
Cc1ccc(C)c(/C(O)=C2\C(=O)C(=O)N(CCCn3ccnc3)C2c2cccnc2)c1 (stereo unspecified)	2	-2	53%	0%	-12%
CCNC(=S)Nc1cc(OCC)c(NC(=O)c2cccs2)cc1OCC	-9	5	455%	0%	10%
Cc1cccc(CCNC(=O)C2CCCN(S(=O)(=O)c3cccc4nsnc34)C2)c1 (stereo unspecified)	7	-3	35%	-15%	?
CCn1c(=S)sc2c(=O)n(CC(=O)Nc3cc(OC)ccc3OC)c(C)nc21	-7	-2	27%	-4%	9%
CCOC(=O)C(=CNc1ccc2c(c1)CCN2C(C)=O)C(=O)OCC	-2	-1	?	0%	?
O=C(N/C(=C\c1cccs1)C(=O)N1CCCCCC1)c1ccccc1	-17	-1	9.3µM*	-2%	?
O=C1N(Cc2cccc(Cl)c2)C[C@@H]2C[C@@H](c3ccsc3)N3CCC[C@@]123	-9	-1	5%	1%	8.3µM*
O=C(OCc1cc(=O)n2cc(Br)ccc2n1)C1COc2ccccc2O1 (stereo unspecified)	-2	-1	50%	-63%	-1%
COc1cccc(CNC(=O)CN2C(=O)CCSc3ccc(S(=O)(=O)N4CCCC4)cc32)c1	-15	-1	15%	9%	?
Cn1c(-c2ccccc2)cnc1N	35	29*	?	9%	?
Cc1ccccc1OCC(O)Cn1c(SC(C)C)nc2c1c(=O)[nH]c(=O)n2C (stereo unspecified)	3	-2	10µM*	-6%	?
O=c1c(Cl)c(N2CCN(S(=O)(=O)c3ccc(F)cc3)CC2)cnn1-c1cccc(Cl)c1	-13	4	6.6µM*	2%	8.3µM*
Cc1ccc(NC(=O)CC2S/C(=N/N=C3/NC(=O)CS3)NC2=O)cc1 (stereo unspecified)	-2	-4	2%	8%	16%

Screening data deposited in PubChem by National Center for Advancing Translational Sciences (NCATS).
